Screens as filed in PubChem BioAssay.
TEAD-YAP block: TEAD-YAP interaction inhibition | inhibition, % at 9.12 µM | HEK-TIYL cells, TEAD-Gal4/YAP UAS-luciferase luminescence | AID 1259422 | 1.4% of 640,000 active; in the data active means inhibition above about 32%
MITF inh: inhibitors of human MITF. AlphaScreen MITF homodimerization, bead proximity signal. O75030. 0.91% of 650,000 active. inhibition, % at 2.6 µM; in the data active means inhibition above about 50%
FBW7 act: activators of human E3 ligase FBW7 | Q969H0 | AlphaScreen FBW7–phospho-cyclin E peptide binding, activator screen | normalized activity (activation), % at 26.1 µM | 0.13% of 650,000 active | AID 1259310; in the data active means normalized activity above about 1.9%;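 further: purified mutant Fbw7 with reduced substrate affinity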
GPR151 activ: human GPR151 activation; activation, % at 11.2 µM; 1% of 650,000 active; PathHunter beta-arrestin GPR151 cells, luminescence; in the data active means activation above about 4.9%
Target sequence (Q8TDV0 whole entry, looked up): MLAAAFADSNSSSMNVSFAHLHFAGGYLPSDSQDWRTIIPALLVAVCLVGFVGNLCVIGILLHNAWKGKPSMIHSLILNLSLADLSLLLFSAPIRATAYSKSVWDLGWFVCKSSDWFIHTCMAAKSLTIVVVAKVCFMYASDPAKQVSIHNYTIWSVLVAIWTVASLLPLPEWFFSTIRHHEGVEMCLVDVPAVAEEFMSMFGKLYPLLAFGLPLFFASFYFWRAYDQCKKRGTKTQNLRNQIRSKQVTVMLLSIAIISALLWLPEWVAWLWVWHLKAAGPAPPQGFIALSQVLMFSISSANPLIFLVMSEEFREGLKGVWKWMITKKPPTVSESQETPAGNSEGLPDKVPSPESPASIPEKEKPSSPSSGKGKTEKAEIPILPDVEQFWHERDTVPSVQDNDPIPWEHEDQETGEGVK
GPR151 confirm: human GPR151 activation, confirmation screen | activation, % at 11.2 µM | 6,700 tested, under 10 active | GPR151 PathHunter beta-arrestin cells, luminescence, 90 min; % of EA-reagent control over plate median | shares compounds with GPR151 activ;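 active means mean percent activation across replicates above the confirmation screen cutoff of 4.91%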
GPR119 counter: GPR119 activation, counter-screen for GPR151 activators | shares compounds with GPR151 activ | GPR119 PathHunter beta-arrestin cells, luminescence, 90 min; 0 = compound-well median, 100 = enzyme-acceptor control | activation, % at 11.2 µM | 0.3% of 6,700 active | AID 1508611;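 active means mean percent activation in the counterscreen above 29.09%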;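 further: counterscreen on off-target GPR119 to flag nonselective hits from the GPR151 activator screen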
Numbers stand for hits; n = inactive; x = no result shown. Sampled rows, rich in hits. Any-hit rate of the full collection: about 3.4%.

SMILES | TEAD-YAP block | MITF inh | FBW7 act | GPR151 activ | GPR151 confirm | GPR119 counter
CCOc1ccccc1C(=O)Nc1ccc(S(=O)(=O)NC(C)CC)cc1 (stereo unspecified) | n | n | n | 13 | n | n
C/C(Cn1nc([N+](=O)[O-])cc1C)=N\NC(=O)c1ccc([N+](=O)[O-])cc1Cl | n | n | n | n | x | x
O=C(Nc1ccc2oc(-c3cc(Cl)ccc3Cl)nc2c1)c1cc(Br)ccc1Cl | n | n | n | n | x | x
CCC(=O)N(CCCN(C)C)c1nc(-c2ccc(Cl)cc2)cs1 | n | n | n | 6.0 | n | n
CCN(C(=O)CCl)c1nc(-c2ccc(Cl)cc2)cs1 | n | n | n | n | x | x
COc1ccc(CCNc2ccnc(NC3CCC(O)CC3)n2)cc1 (stereo unspecified) | n | n | n | n | x | x
CCOc1ccc(/C=c2\sc3nc(=O)c(C)nn3c2=O)cc1OC | n | n | n | n | x | x
Cc1ccsc1CN1CCC2(CC1)CC2C(=O)N(C)Cc1cscn1 (stereo unspecified) | n | n | n | 5.2 | n | n
CC(C)(C)C(=O)N1CCN(c2nc(N3CCOCC3)nc(-n3ccnc3)n2)CC1 | n | n | n | n | x | x
O=S(=O)(Cc1ccc2c(c1)OCO2)c1ccc2ccccc2c1 | n | n | n | 5.8 | n | n
Cc1ccc(C2(C(=O)N3CCC4(CC3)NC(=O)c3ccccc3O4)CC2)cc1 | n | n | n | 5.6 | n | n
Cc1cc(NC(=O)c2ccccc2)sc1C | n | n | n | n | x | x
Cc1ccc(C(=O)C2C(c3ccccc3F)NC(=O)NC2(O)C(F)(F)F)cc1 (stereo unspecified) | n | n | n | 6.9 | n | n
COc1ccc(C2CC(c3ccc(OC(F)F)cc3)n3ncnc3N2)cc1 (stereo unspecified) | n | n | n | 7.4 | n | n
COC(=O)[C@H](Cc1ccccc1)NC(=O)c1cc(COc2c(F)cccc2F)on1 | n | n | n | 5.6 | n | n
Cc1ccc(N2C(=O)CC(Nc3ccc(F)cc3)C2=O)c(Br)c1 (stereo unspecified) | n | n | n | 15 | n | n
CC(C)c1ccc(Nc2nccn3c(-c4ccc(O)cc4)cnc23)cc1 | n | n | n | n | x | x
CC(C)NC(=O)c1cccc(NC(=O)Nc2ccc(-c3cn[nH]c3)cc2OCCN(C)C)c1 | n | n | n | 5.3 | n | n
O=C(Nc1nnc(S(=O)(=O)N2CCc3ccccc32)s1)c1cccs1 | n | n | n | 5.2 | n | n
CC(C)(C)OC(=O)N1CCC[C@@H]1C(=O)Nc1ccc2[nH]ncc2c1 | n | n | n | 5.8 | n | n
Clc1ccccc1CNCCCN1CCOCC1 | n | n | n | n | x | x
CN(C)C(NC(=O)Cc1ccccc1)C(Cl)(Cl)Cl (stereo unspecified) | n | n | n | 6.0 | n | n
O=C1NC2(CCN(C(=O)C3(c4ccc(Cl)cc4)CC3)CC2)Oc2ccccc21 | n | n | n | n | x | x
C=CCNC(=O)CNC(=O)CNS(=O)(=O)c1ccc(C)cc1 | n | n | n | n | x | x
Oc1ccc(CCNc2nc(-c3ccccc3)nc3c2ncn3C2CCCCC2)cc1 | n | n | n | n | x | x
SMILES | TEAD-YAP block | MITF inh | FBW7 act | GPR151 activ | GPR151 confirm | GPR119 counter
CCC(C)(C)NS(=O)(=O)c1cc(Br)cnc1N | n | n | n | 6.0 | n | n
O=S(=O)(Nc1ccccc1F)c1cccc(S(=O)(=O)c2ccccc2)c1 | n | n | n | 5.3 | n | n
Cc1ccc(C(=O)c2cc([N+](=O)[O-])ccc2N2CCOCC2)cc1 | n | n | n | n | x | x
CCOC(=O)C1CCN(C(=O)/C=C/c2cccc([N+](=O)[O-])c2)CC1 | n | n | n | 6.6 | n | n
Nc1nc(CC23CC4CC(CC(C4)C2)C3)cs1 | n | n | n | n | x | x
O=C(Cc1ccccc1)NCC(=O)OCc1ccccc1 | n | n | n | 6.3 | n | n
CCCOc1ccc2oc(=O)c3c(c2c1)CCCN3C(=O)CN1CCCC1 | n | n | n | 5.4 | n | n
O=C1CCCCc2sccc2N1 | n | n | n | 6.4 | n | n
COc1ccc(NC(=O)c2cc3cc(OC)ccc3oc2=Nc2ccc(C(=O)O)cc2)c(OC)c1 | n | n | n | n | x | x
O=C(CN(c1ccc(Cl)c(Cl)c1)S(=O)(=O)c1ccccc1)NCC1CCCO1 (stereo unspecified) | n | n | n | n | x | x
CC(C)CC1(C)NC(=O)N(Cc2nnc(-c3ccccc3Br)o2)C1=O (stereo unspecified) | n | n | n | 7.0 | n | n
COc1ccccc1CNC(=O)COc1cccc2ccccc12 | n | n | n | 5.6 | n | n
O=C(COC(=O)c1cc2ccccc2cc1O)Nc1ccc(Br)cc1F | n | n | n | n | x | x
O=C(CN(Cc1ccccc1F)S(=O)(=O)c1ccc(Cl)cc1)NCCCO | n | n | n | 6.0 | n | n
CCOC(=O)c1c(N2C(=O)C3C4C=CC(C4)C3C2=O)sc2c1CCC(C)C2 (stereo unspecified) | n | n | n | 7.3 | n | n
CC(C)CCN1CCNC(=O)C1CC(=O)NCC1(c2ccccc2)CCOCC1 (stereo unspecified) | n | n | n | 6.1 | n | n
Cc1csc(Nc2ccccc2)[n+]1CC(O)c1ccc([N+](=O)[O-])cc1 (stereo unspecified) | n | n | n | 6.3 | n | n
COc1cccc(-n2c(CN3CCSCC3)n[nH]c2=S)c1 | n | n | n | n | x | x
O=C(O)c1cc(-c2ccc(O)c(O)c2)nc2n[nH]c(-c3ccc(F)cc3)c12 | n | n | n | n | x | x
Cc1ccc(S(=O)(=O)C2CCN(C(=O)c3cc(C)n(C)n3)CC2)cc1 | n | n | n | n | x | x
CCOC(=O)CSc1nnc(C(F)(F)F)o1 | n | n | n | n | x | x
COC(=O)c1ccc(/C=N\NC(=O)CNc2ccc(C)cc2)cc1 | n | n | n | n | x | x
O=C(O)CSc1nnc(-c2ccc3c(c2)OCO3)o1 | n | n | n | n | x | x
COc1ccc(C2=CC(c3ccc(Br)cc3)n3nnnc3N2)cc1 (stereo unspecified) | n | n | n | n | x | x
CC(=O)Oc1c([N+](=O)[O-])cc2c(c1C)CCCC2 | n | n | n | n | x | x
SMILES | TEAD-YAP block | MITF inh | FBW7 act | GPR151 activ | GPR151 confirm | GPR119 counter
Cc1nc(NCCCN2CCOCC2)c2c3c(sc2n1)CCC3 | n | n | n | n | x | x
COc1ccc2c(c1)CC(C(=O)Nc1ccc(-c3ccnc(N)n3)cc1O)CO2 (stereo unspecified) | n | n | n | n | x | x
CCCCn1c(O)c(C2=c3ccccc3=NC2=O)c2ccccc21 | n | n | n | n | x | x
Cc1ccccc1N(C)S(=O)(=O)c1ccc2[nH]cc(C(=O)N3CCC(C)CC3)c(=O)c2c1 | n | n | n | 5.1 | n | n
CC(=O)c1ccccc1NC(=O)CSc1n[nH]c(N)n1 | n | n | n | 8.0 | n | n
COc1ccc2nc(Cl)c(C3CC(c4ccc(Cl)cc4)=NN3C(=O)CCCC(=O)O)cc2c1 (stereo unspecified) | n | n | n | n | x | x
COc1ccc(/C=C/C(=O)NCCCN2CCC(N(C)C3CCCCC3C)CC2)cc1 (stereo unspecified) | n | n | n | n | x | x
